In PubChem BioAssay AID624483 (NMMLSC, 2012):
Among all 360,000 compounds or so, about 11,000 (3.1%) were called active. Roughly 2% stayed inconclusive and do not appear here. For the sample, actives were picked, then their nearest neighbours and some compounds at random. A number with no mark means an inactive call. Rule as the data show it: active = fluorescence intensity above about 16000; inconclusive = no clear call, values can overlap the other calls; inactive = below that.

experiment: compound fluorescence in toxin protease inhibitor counterscreen, primary screen, artefact control for toxin protease inhibitor project, biochemical, multiplex microsphere, HTS (AID 624483); conditions: compound autofluorescence counterscreen, microsphere flow cytometry; stronger effect = higher value

SMILES	fluorescence intensity
CCOC(=O)[C@]12CCC=C1N(CCC1=CCCCC1)C(=O)[C@H](CC(=O)NCc1ccc(C)o1)C2	5770
COC(=O)CCSc1nccn1Cc1ccccc1	20500 (active)
CCOC(=O)N1CCN(c2c(NCCCN3CCCC(C)C3)c(=O)c2=O)CC1 (centres undefined)	4370
c1ccc(C2CNCc3c2ccc2ccccc32)cc1 (centres undefined)	10400
COc1ccc(-c2[nH][nH]c(=O)c2NC(=O)c2ccc([N+](=O)[O-])cc2)cc1	4210
CC(C)CCNC(=O)c1[nH]c(C(F)(F)F)nc1-c1ccccc1	5980
CCCOc1ccc(F)cc1-c1cc(C(=O)Nc2ccc(F)cc2)[nH]n1	3520
CCn1c(=O)cc(SCC(=O)NCc2ccc3c(c2)OCO3)c2ccccc21	23400 (active)
CC(=O)Nc1ccc(-c2ccnc3c2CC(C(=O)NC(C)C)O3)cc1 (centres undefined)	3750
CCc1nc2ccc(C(=O)Nc3ccc(OC)c(OC)c3)cn2c1N(C)C(=O)c1cccc(OC)c1	3840
COc1ncnc2c1ncn2CCCNCCN1CCOCC1	3370
C=CCN1C(=O)C2(C(C(=O)OCC)=C(N)Oc3c2c(=O)oc2ccccc32)c2ccccc21 (centres undefined)	4120
COCCNCCOCCOc1cccc(OC)c1	2470
CCN(CC)CCNC(=O)c1ccc(NC(=O)c2cc(-c3ccncc3)nc3ccccc23)cc1	5900
COc1ccc(C(=O)Nc2nc(-c3ccc(S(=O)(=O)N4CCOCC4)cc3)cs2)cc1	20400 (active)
Cc1nnsc1C(=O)Nc1cccc(Cl)c1C	4480
CC(C)CCNC(=O)CCNS(=O)(=O)c1ccc(Cl)cc1	19700 (active)
Cc1[nH]c2ccccc2c1C(=O)CSCC(=O)O	23600 (active)
CC1CCCN(S(=O)(=O)c2ccc(-c3ccc(=O)[nH]n3)o2)C1 (centres undefined)	5950
CCn1c(SCC(=O)Nc2ccc(Br)cc2)nc2sc3c(c2c1=O)CCN(C)C3	5890
CSc1ccc(CN2CCC2(C)C(=O)Nc2ccc(C)c(O)c2)cc1 (centres undefined)	3540
CC(Sc1ccccc1F)C(=O)Nc1cccc(S(=O)(=O)N2CCOCC2)c1 (centres undefined)	4000
COc1ccc(OC)c(C(=O)c2coc3ccc(OC)cc23)c1	2950
COc1ccc(NC(=O)C2Cc3c(-c4ccc5c(c4)OCO5)ccnc3O2)cn1 (centres undefined)	2850

SMILES	fluorescence intensity
CCN(CC)c1ccc(NC(=O)CCc2nnc3ccc(N4CCCCC4)nn23)c(C)c1	4470
O=C(O)CCC(=O)N(Cc1ccco1)c1nc(-c2ccccc2)cs1	22500 (active)
COCCNC(=S)Nc1cc(S(=O)(=O)N2CCOCC2)ccc1N1CCCCC1	3390
CCc1nc2ccc(C(=O)NC3CCN(Cc4ccccc4)CC3)cn2c1N(C)CCN1CCOCC1	3530
Cc1ccn2c(=O)nc(SCC(=O)NCc3ccc4c(c3)OCO4)nc2c1	5730
O=S1(=O)CC(N2CCN(Cc3ccccc3F)CC2)CN1Cc1cn(Cc2ccccc2)nn1 (centres undefined)	5590
COc1ccc(CCNC(=O)Nc2ccc3c(c2)c(=O)n(C)n3C)cc1OC	3460
COC(=O)c1ccc2nc(-c3ccc(C)cc3)c(Cc3ccc(OC)cc3C)n2c1	7150
COC(=O)Cc1nc2c(N)nc(N)nc2[nH]c1=O	4130
CCCOc1ccc(-c2nc(N)n[nH]2)cc1	16700 (active)
Cc1ccc(NC(=O)c2ccco2)cc1	3370
CC(=O)Nc1ccc(S(=O)(=O)N2CCC(NC(=O)c3ccccc3)CC2)cc1	3580
Cc1ccccc1SCC(=O)OCC(=O)N1CC(=O)Nc2ccccc21	3940
Cc1c(C(=O)Nc2cccc(S(=O)(=O)N3CCOCC3)c2)oc2ccccc12	2760
COc1ccccc1N1CCN(S(=O)(=O)c2ccc3c(c2)NC(=O)CS3)CC1	5880
CCCCOC(=O)Nc1nnc(CC(=O)NCc2ccccc2)s1	3980
O=C(NCc1ccc(F)cc1)c1cc(C2CCCCN2C(=O)c2cccs2)on1 (centres undefined)	3580
O=C(COC(=O)c1ccc[nH]c1=O)Nc1ccc2c(c1)OC(F)(F)O2	5560
COc1cccc(NC(=O)CSc2nnc(C3CCCCC3)n2N)c1	7460
COC(=O)c1ccc(C(=O)Nc2cc(Cl)ccc2Cl)cc1NC(=O)c1ccccc1C	23700 (active)
COC(=O)C1C(=O)CC(C)(O)C(C(=O)OC)C1c1ccc2c(c1)OCO2 (centres undefined)	8340
Cc1ccc2c(=O)oc(N(C)C)nc2c1	2560
CC1(C)CC(CCC(=O)Nc2ccccc2Cl)C(=O)O1 (centres undefined)	23100 (active)
CC1(C(=O)NS(=O)(=O)c2ccc(C#N)cc2)CCN1C(=O)c1ccc(C2CCCCC2)cc1 (centres undefined)	3450

SMILES	fluorescence intensity
CCC(=NCc1ccco1)c1c(O)n(Cc2ccccc2)c(=O)[nH]c1=O	16900 (active)
COc1ccc2ccccc2c1CNCc1ccccn1	22000 (active)
Cc1c(C(=O)NCC2CC2)sc(=O)n1Cc1cccc(F)c1	5240
CCc1ccccc1NC(=O)CN1CCN(C(=O)c2cc(C3CC3)nn2-c2ccccc2)CC1	3950
OC(c1ccccc1)c1nc(/C=C/c2ccc(C(F)(F)F)cc2)cs1 (centres undefined)	2820
C=CCn1c(=O)n(C)c2c(=O)n(C)c(=O)n(C)c21	3000
CCn1c(CSc2ncccn2)nnc1SCC(=O)N1c2ccccc2CC1C (centres undefined)	23500 (active)
CCc1ccccc1NC(=O)CSc1nnc(CCNC(=O)OC(C)(C)C)o1	6490
CCOC(=O)C1C(=O)NCC1c1ccccc1 (centres undefined)	9370
CC1(C)CC(=O)C=C(NCc2ccncc2)C1	16700 (active)
O=C(CCNC(=O)c1ccc(Cl)cc1)NC1CCCc2ccccc21 (centres undefined)	5920
COc1ccc(C(C)(O)c2nc(-c3ccc(C)c(C)c3)cs2)cc1 (centres undefined)	3400
COc1ccc(-c2cc3ccc(OCc4nn[nH]n4)cc3oc2=O)cc1	24000 (active)
C/C(=N/NC(=O)c1ccn(C)n1)c1ccncc1	4250
C[C@H](NC(=O)OC(C)(C)C)c1nnc(SCC(=O)Nc2ccc(Br)cc2)o1	16800 (active)
CCOC(=O)N/N=C1\CC(C)S(=O)(=O)c2ccc(Cl)cc21 (centres undefined)	3940
CCCS(=O)(=O)Nc1c(C(=O)O)[nH]c2ccccc12	10100
COc1ccc(OC)c(C(=O)c2ccc(C(=O)N3CCN(Cc4csc(C)n4)CC3)cc2)c1	4240
CCOC(=O)C1=CC[C@@H](c2ccncc2)N(S(=O)(=O)c2ccc(C)cc2)C1	6280
CCOC(=O)Cc1ncccc1C(=O)Nc1ccc(OC)cc1	3720
CC(=O)N(c1ccc2oc(=O)sc2c1)S(=O)(=O)c1ccc(C)cc1	3830
O=C(NCCCN1CCCCC1)c1ccc2c(c1)NC(=O)C(N1CCOCC1)S2 (centres undefined)	20400 (active)
CC(O)(c1cccc(F)c1)c1nc(-c2ccc3c(c2)OCO3)cs1 (centres undefined)	3850
O=C(CCc1nc2sc3c(c2c(=O)[nH]1)CCCC3)NCC(=O)Nc1ccccc1Br	3820

SMILES	fluorescence intensity
O=C(CCl)Nc1ccc(Sc2ccc(NC(=O)CCl)cc2)cc1	4330
CCCCCOC(=O)C1=C(C)Nc2nnnn2C1c1ccc(OC)c(OC)c1OC (centres undefined)	21200 (active)
O=C(Nc1ccccn1)C1CCN(S(=O)(=O)c2ccc3c(c2)OCCO3)CC1	4090
CC1(C(=O)NS(=O)(=O)c2ccccc2)CCN1C(=O)Cc1ccc(-c2ccccc2)cc1 (centres undefined)	3470
CCCc1cc(=O)oc2c(C)c(OCC(=O)Nc3ccccn3)ccc12	4420
COc1ccc(N2C(=O)c3ccccc3NC2c2ccc(OC)c(CN3CCOCC3)c2)cc1 (centres undefined)	4330
COc1ccc(CCN(C(=O)COc2ccccc2)c2nc(-c3ccccc3)cs2)cc1OC	21300 (active)
OC[C@H]1O[C@@H](c2nc(-c3nc(-c4ccc(F)cc4)no3)cs2)[C@H](O)[C@@H](O)[C@H]1O	4000
C[C@H](NC(=O)[C@@H]1CCCN1C(=O)[C@@H]1CCCN1C(=O)c1ccccc1)c1ccccc1	6120
CC[C@]12c3[nH]c4cc(CCC(=O)N(C)C)ccc4c3CCN1C(=O)[C@@H](CC(=O)NCCCn1ccnc1)C[C@@H]2C(=O)N1CCN(C(=O)C2CC2)CC1	3900
C/C(COc1ccccc1)=N\NC(=O)c1nnn(-c2nonc2N)c1-c1ccc(C)cc1	2830
CCCc1cc(=S)n2c([nH]c3ccccc32)c1C#N	3240
O=C(Cc1ccc(-n2c(=O)[nH]c3ccccc3c2=O)cc1)N1CCN(c2cccc(Cl)c2)CC1	22000 (active)
CCCCOCCCNC(=O)C[C@@H]1C[C@@]2(C(=O)OC)CCCCC=C2N(CCC2=CCCCC2)C1=O	6000
CCC1OC(C2CC2)CC2=C1C(=O)OC(C)(C)O2 (centres undefined)	5440
C=CCn1c(SCC(=O)NCC2CCCO2)nc2sc(C)c(C)c2c1=O (centres undefined)	5940
O=C(CC(=O)N/N=C\c1ccc(F)cc1)NCCc1ccccc1	3990
C=CCn1c(SCc2c(C)noc2C)nc2sc3c(c2c1=O)CCC(C)C3 (centres undefined)	2390
CC(C)C[C@@H]1Cc2[nH][nH]c(=O)c2[C@H](CCc2ccccc2)O1	4470
OC(c1ccc(Cl)cc1)C(CN1CCOCC1)c1ccccc1 (centres undefined)	3680
CC(C)Cn1cc(-c2cncc3nccn23)cn1	4100
CCOc1nc(-c2ccc(OC)cc2)ccc1-c1noc(-c2cc(OC)c(OC)c(OC)c2)n1	20200 (active)
